40 compounds from ChEMBL document CHEMBL3433997, “St. Jude Leishmania screening dataset” (2016) can be followed below.

In one experiment the target is Solute carrier family 2, facilitated glucose transporter member 1 (Homo sapiens) (UniProt P11166). Briefly: ST_JUDE_LEISH: Cytotoxicity at 2uM final concentration against transgenic Leishmania Mexicana promastigotes LmGLUT1 that are glucose transport deficient and complemented with the human glucose transporter GLUT1. Activity is measured by DNA content using SYBR green in vitro. It is filed as functional.
Solute carrier family 2, facilitated glucose transporter member 1 (Homo sapiens), sequence (P11166 whole entry): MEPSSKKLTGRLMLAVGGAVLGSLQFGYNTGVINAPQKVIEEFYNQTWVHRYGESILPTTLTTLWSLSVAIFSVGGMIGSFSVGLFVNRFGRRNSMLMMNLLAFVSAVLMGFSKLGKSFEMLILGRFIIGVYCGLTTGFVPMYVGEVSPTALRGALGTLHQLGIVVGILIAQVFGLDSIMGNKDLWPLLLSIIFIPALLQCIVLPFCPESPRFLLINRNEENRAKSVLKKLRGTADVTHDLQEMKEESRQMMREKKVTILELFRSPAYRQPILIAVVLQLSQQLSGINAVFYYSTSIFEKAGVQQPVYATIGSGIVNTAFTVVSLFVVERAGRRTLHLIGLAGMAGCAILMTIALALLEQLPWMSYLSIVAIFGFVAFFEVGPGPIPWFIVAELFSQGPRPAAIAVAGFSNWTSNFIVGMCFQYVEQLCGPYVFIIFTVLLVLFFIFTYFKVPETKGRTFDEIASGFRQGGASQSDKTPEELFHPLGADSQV
`Oc1ccc2[nH]c(-c3cccc(F)c3)nc2c1CN1CCCC1`: the inhibition amounted to 4.75%.
For `CCCCNCc1ccc(-c2nc(CN(CCCN3CCN(C)CC3)C(=O)Nc3cccc(Cl)c3)cs2)cc1`, the inhibition turned out to be 5.24%.
The same measure, in the same setting: then `COc1cc2nc(N3CCC(CNC(=O)c4ccc(-c5ccc(C(=O)N(C)C)cc5)cc4)CC3)nc(N)c2cc1OC`, with 1.96%; and `Cc1c(F)cc(C(=O)NC2CC2)cc1-c1ccc2c(cnn2S(=O)(=O)c2ccc(Cl)s2)c1`, with 3.04%.
Same read-out and setting: next, `N#Cc1c(N2CCCCCC2)nc(N)c2c(N)nc3c(c12)CC(=O)N3c1ccc(F)cc1`: 2.61%; `Clc1cc(Br)ccc1-c1ccc(CNCC2CCNCC2)o1`: 0.75%.
Same read-out and setting: then `O=C(Nc1cccc(CN2CCCN(Cc3ncc[nH]3)CC2)c1)c1cc2ccccc2s1`, with 3.43%; and `Cc1cc(N2CCC(C)CC2)nc2cc(O)ccc12`, with 1%; and `COc1ccc(CNC(=O)NC2CCN(c3ccnc(Nc4ccc(F)cc4)n3)C2)cc1` (stereo not given), with 7.84%.
For `Cc1noc(C)c1-c1ccc(C(=C2CCCCCC2)c2ccc(O)cc2)cc1`, the inhibition stood at 3.18%.
`O=C1C(=Cc2cc(Cc3ccccc3)ccc2O)SC(=S)N1Cc1ccccc1`: the inhibition was 8.42%.
For `Cc1cccc(Cn2nc(-c3ccccc3)c(N3CCCCC3)cc2=O)c1`, the inhibition was determined as 2.58%.
On the same count and under the same terms, then `FC(F)(F)c1ccc2[nH]c(-c3ccc(-c4cccc(CNCCN5CCNCC5)c4)cc3)nc2c1`, with 0.53%; and `CS(=O)(=O)N1CC2(CCN(CCC(NC(=S)Nc3ccccc3)c3ccc(Cl)c(Cl)c3)CC2)c2ccccc21` (stereo not given), with 3.72%; and `Cc1ccc(C(C(=O)Nc2ccc(N3CCNCC3)c(Cl)c2)c2ccccc2)cc1` (stereo not given), with 4.78%.
On the same count and under the same terms, next, `O=C(Nc1ccc(N2CCN(Cc3c[nH]c4cc(F)ccc34)CC2)cc1)c1ccccc1-c1ccc(C(F)(F)F)cc1`: 7.38%; `COc1ccccc1CCNc1ncnc2c1[nH]c1ccc(F)cc12`: 4.25%; `Oc1c(C(Nc2ccccn2)c2ccco2)cc(Cl)c2cccnc12` (stereo not given): 0.55%.
On the same count and under the same terms, next, `Cc1nc(SCC(=O)N2CCCC2=O)c2c(C)c(C)sc2n1`: 8.94%; `O=C(/C=C/c1ccc(Cl)c(Cl)c1)NCCCCCN1CCC(CCNC(=O)C2(c3ccc(Cl)cc3)CC2)CC1`: 16.5%.
Regarding `COc1ccc(CN2CCN(CC(=O)Nc3cc(Cl)ccc3-n3cncn3)CC2)cc1F`, the inhibition was -1.01%.
The same measure, in the same setting: next, `CC(=O)CSC(C=Cc1ccc(N(C)C)cc1)=Nc1ccccc1`: 85.4%; `CCCCCCOc1ccc(C(=O)NCCC2CCN(CCCCCNC(=O)C=Cc3ccc(Cl)c(Cl)c3)CC2)cc1`: -0.8%.
Still for that read-out and setting: next, `COc1cc2nc(NCCn3nc(C)cc3C)nc(NCCc3ccccc3)c2cc1OC`: -0.49%.
On to `COc1ccc(CNC(=O)c2cnc3c(O)cccc3c2Nc2cccc(NC(=O)c3ccc(F)cc3)c2)cc1`, for which the inhibition was determined as 76%.
The same measure, in the same setting: next, `CCOC(=O)c1ccc(OCc2ccc(-c3ccccc3)cc2)cc1`: -0.38%; `COc1ccccc1N(C)CCNc1cc(C)nc(Nc2ccccc2)n1`: 11.5%.
Same read-out and setting: next, `Cc1nc(-c2nc(N3CCC(O)CC3)ncc2-c2ccsc2)sc1C`: -1.86%; `CC(C)(C)CC(C)(C)c1ccc(O)c(CNC2CCCCC2)c1`: 1.96%; `COc1ccc(O)c(Cc2cnc3nc(N)[nH]c(=O)c3c2C)c1`: 1.02%.
Still for that read-out and setting: then `O=C(CC(=O)Nc1cc(Cl)cc(Cl)c1)Nc1cc(Cl)cc(Cl)c1`, with -1.77%.
Consider `CC(C)[C@H](NC(=O)c1c(F)cccc1F)C(=O)Nc1ccc(Cc2nc3ccccc3s2)cc1`, for which the inhibition is 4.82%.
Regarding `COc1ccc2c(c1)OC(C)(C)CC2=NOS(=O)(=O)c1ccc(C)cc1`, the inhibition stood at 2.81%.
Still for that read-out and setting: next, `CCCOc1ccc(C(=O)Nc2nonc2-c2ccc(OC)c(OC)c2)cc1`: 8.69%; `CCc1ccccc1N1CCN(CCCC(=O)c2ccc(NC(=O)c3cc(Cl)cc(Cl)c3)cc2)CC1`: 3.17%; `N=C(N)NC(=O)Nc1ccc(Cl)c(Cl)c1`: 3.47%.
Consider `O=C(CCCCCNC(=O)c1ccc(O)c(-c2ccc(Cl)c(Cl)c2)c1)NCCN1CCCCC1`, for which the inhibition was determined as 2.71%.
The same measure, in the same setting: then `CCCCCCCc1c2c(C)c(C(=O)OCC)nc-2cc2n1CC(C)=C2C`, with 3.56%; and `CC1CN(Cc2ccccc2)CCN1c1ccc(NC(=O)c2cccs2)cc1` (stereo not given), with 10.9%.
Still for that read-out and setting: next, `COc1ccc2nccc([C@@H](O)CN3CCC(NCc4nc5c(C#N)cccc5[nH]4)CC3)c2c1`: 3.6%.

Another experiment has as its target Hexose transporter 1 (Plasmodium falciparum) (UniProt O97467). Nature of the experiment: ST_JUDE_LEISH: Cytotoxicity at 2uM final concentration against transgenic Leishmania Mexicana promastigotes LmPfHT that are glucose transport deficient and complemented with the Plasmodium falciparum hexose transporter. Activity is measured by DNA content using SYBR green in vitro. It is filed as functional.
For the compound `Oc1ccc2[nH]c(-c3cccc(F)c3)nc2c1CN1CCCC1`, the inhibition came out at 3.49%.
The same measure, in the same setting: then `CCCCNCc1ccc(-c2nc(CN(CCCN3CCN(C)CC3)C(=O)Nc3cccc(Cl)c3)cs2)cc1`, with 9.93%; and `COc1cc2nc(N3CCC(CNC(=O)c4ccc(-c5ccc(C(=O)N(C)C)cc5)cc4)CC3)nc(N)c2cc1OC`, with 0.11%; and `Cc1c(F)cc(C(=O)NC2CC2)cc1-c1ccc2c(cnn2S(=O)(=O)c2ccc(Cl)s2)c1`, with 1.53%.
With `N#Cc1c(N2CCCCCC2)nc(N)c2c(N)nc3c(c12)CC(=O)N3c1ccc(F)cc1`, the inhibition stood at 1.65%.
For `Clc1cc(Br)ccc1-c1ccc(CNCC2CCNCC2)o1`, the inhibition is -0.1%.
On the same count and under the same terms, then `O=C(Nc1cccc(CN2CCCN(Cc3ncc[nH]3)CC2)c1)c1cc2ccccc2s1`, with 5.48%.
As to `Cc1cc(N2CCC(C)CC2)nc2cc(O)ccc12`, the inhibition turned out to be 0.44%.
Still for that read-out and setting: then `COc1ccc(CNC(=O)NC2CCN(c3ccnc(Nc4ccc(F)cc4)n3)C2)cc1` (stereo not given), with 5.37%; and `Cc1noc(C)c1-c1ccc(C(=C2CCCCCC2)c2ccc(O)cc2)cc1`, with 3.88%; and `O=C1C(=Cc2cc(Cc3ccccc3)ccc2O)SC(=S)N1Cc1ccccc1`, with 7.14%.
Still for that read-out and setting: then `Cc1cccc(Cn2nc(-c3ccccc3)c(N3CCCCC3)cc2=O)c1`, with 3.01%; and `FC(F)(F)c1ccc2[nH]c(-c3ccc(-c4cccc(CNCCN5CCNCC5)c4)cc3)nc2c1`, with -0.94%.
Same read-out and setting: next, `CS(=O)(=O)N1CC2(CCN(CCC(NC(=S)Nc3ccccc3)c3ccc(Cl)c(Cl)c3)CC2)c2ccccc21` (stereo not given): 1.67%; `Cc1ccc(C(C(=O)Nc2ccc(N3CCNCC3)c(Cl)c2)c2ccccc2)cc1` (stereo not given): 0.84%.
For the compound `O=C(Nc1ccc(N2CCN(Cc3c[nH]c4cc(F)ccc34)CC2)cc1)c1ccccc1-c1ccc(C(F)(F)F)cc1`, the inhibition came to 4.06%.
Still for that read-out and setting: then `COc1ccccc1CCNc1ncnc2c1[nH]c1ccc(F)cc12`, with 12.9%.
For the compound `Oc1c(C(Nc2ccccn2)c2ccco2)cc(Cl)c2cccnc12` (stereo not given), the inhibition came out at 1.24%.
Same read-out and setting: then `Cc1nc(SCC(=O)N2CCCC2=O)c2c(C)c(C)sc2n1`, with 8.95%; and `O=C(/C=C/c1ccc(Cl)c(Cl)c1)NCCCCCN1CCC(CCNC(=O)C2(c3ccc(Cl)cc3)CC2)CC1`, with 6.12%; and `COc1ccc(CN2CCN(CC(=O)Nc3cc(Cl)ccc3-n3cncn3)CC2)cc1F`, with 1.82%.
On the same count and under the same terms, next, `CC(=O)CSC(C=Cc1ccc(N(C)C)cc1)=Nc1ccccc1`: 83.3%; `CCCCCCOc1ccc(C(=O)NCCC2CCN(CCCCCNC(=O)C=Cc3ccc(Cl)c(Cl)c3)CC2)cc1`: -0.99%; `COc1cc2nc(NCCn3nc(C)cc3C)nc(NCCc3ccccc3)c2cc1OC`: 5.15%.
Same read-out and setting: next, `COc1ccc(CNC(=O)c2cnc3c(O)cccc3c2Nc2cccc(NC(=O)c3ccc(F)cc3)c2)cc1`: 78.5%.
Turning to `CCOC(=O)c1ccc(OCc2ccc(-c3ccccc3)cc2)cc1`, the inhibition is -0.13%.
In the case of `COc1ccccc1N(C)CCNc1cc(C)nc(Nc2ccccc2)n1`, the inhibition is 8.65%.
On to `Cc1nc(-c2nc(N3CCC(O)CC3)ncc2-c2ccsc2)sc1C`, for which the inhibition is -1.39%.
In the case of `CC(C)(C)CC(C)(C)c1ccc(O)c(CNC2CCCCC2)c1`, the inhibition was 2.09%.
Still for that read-out and setting: next, `COc1ccc(O)c(Cc2cnc3nc(N)[nH]c(=O)c3c2C)c1`: 0.5%; `O=C(CC(=O)Nc1cc(Cl)cc(Cl)c1)Nc1cc(Cl)cc(Cl)c1`: -3.47%; `CC(C)[C@H](NC(=O)c1c(F)cccc1F)C(=O)Nc1ccc(Cc2nc3ccccc3s2)cc1`: 4.54%.
Same read-out and setting: next, `COc1ccc2c(c1)OC(C)(C)CC2=NOS(=O)(=O)c1ccc(C)cc1`: 0.98%; `CCCOc1ccc(C(=O)Nc2nonc2-c2ccc(OC)c(OC)c2)cc1`: 7.86%; `CCc1ccccc1N1CCN(CCCC(=O)c2ccc(NC(=O)c3cc(Cl)cc(Cl)c3)cc2)CC1`: 4.43%.
The same measure, in the same setting: then `N=C(N)NC(=O)Nc1ccc(Cl)c(Cl)c1`, with -2.48%; and `O=C(CCCCCNC(=O)c1ccc(O)c(-c2ccc(Cl)c(Cl)c2)c1)NCCN1CCCCC1`, with 2.46%.
Consider `CCCCCCCc1c2c(C)c(C(=O)OCC)nc-2cc2n1CC(C)=C2C`, for which the inhibition amounted to 2.2%.
The same measure, in the same setting: next, `CC1CN(Cc2ccccc2)CCN1c1ccc(NC(=O)c2cccs2)cc1` (stereo not given): 12.3%; `COc1ccc2nccc([C@@H](O)CN3CCC(NCc4nc5c(C#N)cccc5[nH]4)CC3)c2c1`: 3.33%.

As usually defined, the inhibition is the change of the read-out against control, counted positive when it falls.
